# JMJD2E inh – blocks human JMJD2E demethylase activity; B2RXH2; JMJD2E catalytic domain, FDH-coupled NADH fluorescence (FDH is formaldehyde dehydrogenase); Potency, µM (titrated, usually from 57.1 µM), for inactives: at the highest dose activity change, negative = inhibition, actives largely listed as inhibitors; 1.6% of 230,000 active; AID 2147;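 also: 0% = wells with enzyme and -100% = buffer wells without enzyme; nearly all actives have a fitted effect of over 50% in size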
# ALDH1A1 inh – blocks purified human ALDH1A1 activity. Purified ALDH1A1, NADH fluorescence, propionaldehyde substrate. Potency, µM (highest dose often 75.3 µM), for the others: at the top dose activity, negative = inhibition, hits mostly inhibitors. 7.3% of 220,000 active. AID 1030;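 also: plate controls were no enzyme wells and a reference inhibitor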
# Tau fibril FP – inhibitors of human tau fibril formation; Potency, µM (doses to about 57.7 µM), for the others: at the top dose activity, negative = inhibition, hits mostly inhibitors; P10636; 0.39% of 280,000 active; K18 P301L tau heparin fibrillization, Alexa594 FP, 6 h; active = well fitted curve in the direction sought with a large enough effect; inconclusive = small, poorly fitted or top-dose-only effect, or another doubt; inactive = no such curve, though single readings can be large; an effect the other way counts as inactive or inconclusive; also: nearly all actives have a fitted effect of over 55% in size
# Target sequence (P10636 561-689 P618L limits assumed): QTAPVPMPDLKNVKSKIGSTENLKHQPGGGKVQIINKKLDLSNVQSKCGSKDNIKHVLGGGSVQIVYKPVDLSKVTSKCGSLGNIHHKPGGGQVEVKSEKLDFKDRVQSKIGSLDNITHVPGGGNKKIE
#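 Compound effects on tau fibrillization are measured by Alexa 594 fluorescence polarization (ex 555, em 632 nm). K18 P301L tau is used at 15 uM with 0.24 uM labeled tracer, and 20 uM heparin induces aggregation over 6 hr at 37 C.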
# Tau fluor cs – counter-screen for tau fibril formation inhibitors; tau K18 P301L Alexa594 fluorescence, heparin fibrillization; Potency, µM (series often up to 57.7 µM), inactives show at the top dose activity change, negative = decrease; 0.93% of 280,000 active; active = well fitted curve in the direction sought with a large enough effect; inconclusive = small, poorly fitted or top-dose-only effect, or another doubt; inactive = no such curve, though single readings can be large; an effect the other way counts as inactive or inconclusive; also: nearly all actives have a fitted effect of over 55% in size
#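 Human K18 P301L tau (15 uM unlabeled plus 0.24 uM Alexa 594-labeled, final) in 100 mM sodium acetate pH 7 was mixed with compound and 20 uM heparin and incubated 6 hr at 37 C.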
# Tau fibril ThT – tau fibrillization inhibition (ThT binding); P10636; recombinant tau K18 P301L (four-repeat tau fragment), heparin-induced fibrillization, ThT fluorescence; Potency, µM (highest dose often 57.4 µM), without a hit: at the top dose activity, negative = inhibition, most hits filed as inhibitors; 2.1% of 270,000 active; AID 1460; active = well fitted curve in the direction sought with a large enough effect; inconclusive = small, poorly fitted or top-dose-only effect, or another doubt; inactive = no such curve, though single readings can be large; an effect the other way counts as inactive or inconclusive; also: nearly all actives have a fitted effect of over 55% in size
#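 Recombinant human tau K18 fragment […] carrying P301L, 15 uM unlabeled plus 0.24 uM Alexa 594-labeled, was fibrillized with 20 uM heparin in 100 mM sodium acetate pH 7 for 6 hr at 37 C; 30 uM ThT fluorescence read after 1 hr.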
# HPGD inh – inhibitors of human 15-hydroxyprostaglandin dehydrogenase (HPGD) | P15428 | purified HPGD, NADH fluorescence kinetic, PGE2 substrate | Potency, µM, without a hit: at the highest dose activity change, negative = inhibition, hits mostly inhibitors | 4.3% of 150,000 active
# Target sequence (P15428 whole entry, looked up): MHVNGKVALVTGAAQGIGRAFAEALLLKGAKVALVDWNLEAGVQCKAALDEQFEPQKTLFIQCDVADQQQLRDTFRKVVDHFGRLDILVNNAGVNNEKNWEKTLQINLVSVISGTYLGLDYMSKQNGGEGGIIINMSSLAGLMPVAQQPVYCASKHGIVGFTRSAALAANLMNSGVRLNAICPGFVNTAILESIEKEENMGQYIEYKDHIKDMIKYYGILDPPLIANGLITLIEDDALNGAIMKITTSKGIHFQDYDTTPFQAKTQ
#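 20 nM HPGD preincubated 15 min at room temperature with compound in 50 mM Tris-HCl pH 8, 0.01% Tween 20. Started with 1 mM NAD+ and 30 uM prostaglandin E2; NADH fluorescence (360/450 nm) read 5 times over 30-s intervals, last minus first.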
# Starred values were filed as active, the others as inactive; ? = inconclusive; . = no result shown; [ ] = dose if it differs, or a comment. Most compounds without a hit are left out; they make up all but 9.9% or so of the library. Unless noted, calls follow the shape of the dose curve; as a rule, active = well fitted inhibition curve with a large enough effect (not every such curve was filed as active); inconclusive = small, poorly fitted or top-dose-only effect, or another doubt; inactive = no such curve, though single readings can be large or run the other way. Unless noted, % is scaled to controls: 0 for no effect and ±100 for the full control effect; potency is read from the fitted curve at half-maximal effect.
SMILES,JMJD2E inh,ALDH1A1 inh,Tau fibril FP,Tau fluor cs,Tau fibril ThT,HPGD inh
O=C(c1ccc(Cl)cc1)N1CCC(O)(CSc2ccc(Cl)cc2)CC1,0%,16µM*,1%,-14%,-2%,-11%
O=C1C=CC(O)(c2cc(=O)c3c(O)cc(O)cc3o2)C=C1,0%,-2%,11µM*,-25%,13µM*,-8%
CCOC(=O)/C(C(=O)Nc1ccc(Cl)cc1Cl)=C1/NC(C)(C)Cc2ccccc21,-14%,13µM*,8%,-5%,-5%,-17%
COc1ccccc1CN(C)C(=O)C1COc2ccccc2O1 (centres undefined),-1%,-3%,6%,-3%,-9%,7.1µM*
CC(C)c1onc(C(=O)Nc2sc3c(c2C#N)CCC3)c1[N+](=O)[O-],-9%,13µM*,1%,-18%,?,.
Cc1cc(C(=S)N2CCOCC2)c(C)n1-c1ccc(Cl)cc1,-7%,22µM*,2%,16%,12%,28µM*
CC(NC(=O)c1ccc(N)cc1)c1ccccc1 (centres undefined),0%,5%,0%,-8%,-10%,.
COc1ccc(CCC(=O)N2CCCSC2=Nc2ccc(C(C)=O)cc2)cc1,-1%,6%,5%,-3%,3%,.
Cc1nn(Cc2ccccc2)c(C)c1NC(=O)CSc1nnc(-c2cc(Cl)ccc2O)n1C,-7%,?,15%,-4%,-2%,28µM*
CC(=O)c1c(C)[nH]c(C(=O)CSc2nc3ccc(C)cc3[nH]2)c1C,7%,25µM*,-9%,-26%,?,-30%
O=C(NCc1cccc(C(F)(F)F)c1)c1cccc(S(=O)(=O)NCc2ccccc2)c1,-1%,4%,-1%,-24%,7%,-7%
Cc1ccc(C(=O)NC(=C(Cl)Cl)S(=O)(=O)c2ccc(C)cc2)cc1,2%,?,0%,-12%,-15%,-17%
COc1ccc(C(=O)NCCNc2ccc([N+](=O)[O-])cc2)cc1,2%,-7%,10%,-4%,?,.
CCC1CN(C(=O)N2CCC(C(=O)NCCc3ccc(Cl)cc3)CC2)c2ccccc2O1 (centres undefined),.,.,12%,5µM*[quencher],-4%,.
CSc1ccccc1NC(=O)Cc1ccccc1[N+](=O)[O-],1%,-5%,-5%,-8%,-4%,.
CCOC(=O)c1c(O)c2cc(Cl)ccc2n(CC)c1=O,17%,20µM*,4%,6%,7%,.
N#C/C(=C\c1ccc(O)c(O)c1)C(=O)Nc1ccccc1,16µM*,?,13%,?,13µM*,?
O=C(Nc1ccc([N+](=O)[O-])cc1)N1CCCCC1,-1%,-13%,-13%,-22%,-11%,.
Clc1ccc2c(NCc3ccccn3)ncnc2c1,?,3.5µM*,3%,-3%,-2%,?
Clc1ccc(OCCCc2nc(-c3ccncc3)no2)c(Cl)c1,-3%,-4%,-5%,-21%,?,28µM*
COc1ccc(CCNC(=O)C(=O)NCC(c2cccs2)S(=O)(=O)c2ccc(C)cc2)cc1 (centres undefined),.,.,-14%,-8%,1%,.
CCOc1ccccc1C(=O)Nc1nc2c(s1)CC(C)CC2 (centres undefined),.,.,-13%,-14%,?,.
COC(=O)[C@H]1CC2(CC=C(C)C)C(=O)[C@@](CC=C(C)C)(C(=O)C(C(=O)c3ccccc3)=C2OC)C1(C)C (tested in a mixture with another compound),-3%,?,?,-14%,-5%,-4%
COc1ccccc1NC(=O)Nc1cccnc1,4%,-8%,-2%,-2%,10%,.
COc1ccc(N2C(S)=C(C#N)C(=O)NC2c2ccc(OC)c(OC)c2)cc1 (centres undefined),-11%,?,?,-25%,28µM*,.
SMILES,JMJD2E inh,ALDH1A1 inh,Tau fibril FP,Tau fluor cs,Tau fibril ThT,HPGD inh
COc1ccc(C)cc1NC(=O)C(NCC1CCCO1)c1ccccc1 (centres undefined),3%,18µM*,3%,4%,6%,-1%
CC(C)c1cnc2c(c1SCc1cccc(F)c1)c(=O)n(C)c(=O)n2C,.,.,2%,-9%,-13%,.
O=C(CNC(=S)N(Cc1ccccc1F)C1CCCCC1)NCC1CCCO1 (centres undefined),4%,7.1µM*,0%,-14%,-7%,.
Cc1ccc(SCc2[nH]nc3c2C(c2ccc(C)o2)C(C#N)=C(N)O3)cc1 (centres undefined),?,?,?,?,14µM*,?
O=C(Nc1ccccc1C(=O)O)c1ccc(Br)o1,3%,4µM*,-11%,-1%,6%,?
CCCn1c2ccccc2c2cnn(CC(=O)N(C)c3ccc(F)cc3)c(=O)c21,.,.,-2%,-5%,-11%,.
CCOC(=O)c1c(SC)[nH]c2c(Cl)cccc2c1=O,5%,.,4%,-4%,-2%,.
CNC(=O)Nc1cccc(-c2cc(-c3c(Cl)cccc3Cl)no2)c1,?,?,22µM*,?,-2%,.
Cc1c(N/N=C(\C#N)C(=O)c2ccccc2)c(=O)n(-c2ccccc2)n1C,2%,?,-3%,-20%,?,-23%
COc1cccc(N=C2SC(CC(=O)Nc3ccccc3)C(=O)N2Cc2ccccn2)c1 (centres undefined),-6%,8.9µM*,5%,?,-11%,.
CC(C)c1[nH]nc2c1C(c1ccco1)C(C#N)=C(N)O2 (centres undefined),?,?,2%,6%,9%,.
Cn1c(-c2ccc(F)cc2)cnc1SCC(=O)Nc1ccccc1,-2%,2%,10%,-5%,-6%,.
Cc1ccc(-c2csc(NC(=O)CSC3=NCCS3)n2)cc1,-2%,-12%,-11%,?,?,-17%
COC(=O)Cc1c(C)[nH]n(-c2cc(Cl)cc(Cl)c2)c1=O,-20%,7.1µM*,-10%,?,?,.
O=C(/C=C/c1ccc(Cl)cc1)NCc1cccs1,9%,1%,7%,1%,1%,-19%
CCc1nnc2c3ccccc3nc(Nc3ccc(F)cc3C)n12,.,.,-11%,-20%,-17%,.
Cc1[nH]c(=S)c(C#N)c(C)c1Cc1ccccc1,7%,.,1%,10%,7%,.
Cc1nn(Cc2ccccc2)c(Cl)c1C(=O)OCc1nnc(-c2ccc(Cl)cc2)o1,-1%,2%,2%,-9%,-7%,-19%
COc1cc(CN2C(=S)NC(C)(C)CC2(C)O)cc(OC)c1 (centres undefined),-12%,?,3%,-5%,-5%,-15%
O=[N+]([O-])C1=C(Nc2cccc3ccccc23)CS(=O)(=O)C1,?,?,-7%,-23%,-23%,20µM*
Oc1ccc2c(c1)OC(c1ccc(O)c(O)c1)C(O)C2 (centres undefined),16µM*,?,-4%,-21%,?,-30%
